Consider 103 molecules from ChEMBL document CHEMBL4513216, “Probing the Open Global Health Chemical Diversity Library for Multistage-Active Starting Points for Next-Generation Antimalarials” (ACS Infect Dis, 2020).

In all, about 65,000 compounds went through this assay and about 2,100 (3.2%) showed an effect of 50% or more. The median lay at about -52%. Only a selection was taken, and strong results are over-represented in it overall.

The assay deals with Plasmodium falciparum. Put plainly: Screen against P. falciparum Asexual Blood Stage (ABS), at 5uM. It is filed as functional, Dd2. The conditions noted are these: tested at 5 uM.
For `COc1ccc(CN(Cc2ccccn2)Cc2cncn2C)cc1`, the INHIBITION is recorded as 70.1%. The value for `O=C(C1CCC1)N1C[C@H]2CNC[C@H]2C1` was -30.2%; that for `CCN1CCN(C(=O)Cc2ccc(S(=O)(=O)C(F)F)cc2)CC1` was -124%; that for `CN1CCN(CC(NCc2ccc(F)c(F)c2)c2ccccc2)CC1` (stereo not drawn) was 83.8%. In the case of `COc1ccccc1CC(=O)N(CCN1CCOCC1)Cc1ccco1`, the INHIBITION worked out at -29.3%. In the case of `CCC(O)CN1CCN(C(=O)Cc2cc(C)ccc2OC)CC1` (stereo not drawn) it was -68.2%; in that of `CCOC(=O)N1CCC2(CCNC2)C1` (stereo not drawn), -85.4%; in that of `O=C1NC[C@H]2CN(Cc3ccnc4ccccc34)CCN12`, -11.8%. On to `c1cncc(N2CCOCC3(CN(Cc4cccs4)CCO3)C2)c1` (stereo not drawn), for which the INHIBITION worked out at -41%. The value for `CN(C)c1nccc(N2CCO[C@H]3CN(Cc4ccsc4)C[C@H]32)n1` was 69.7%. In the case of `Cc1ncsc1CN1C[C@@H]2CCCO[C@@H]2[C@H](Nc2ccccn2)C1` it was -27.2%; in that of `N#CC1(c2ccccc2)CCN(C(=O)CN2C(=O)CCNC2=O)CC1`, -90.6%; in that of `O=S1(=O)C[C@@H]2[C@H](C1)N(Cc1ncc[nH]1)CCN2Cc1cccnc1`, -89.75%.

`OCCN1CCC(CNCc2ccccc2OC(F)(F)F)CC1`: the INHIBITION is 95.8%. `Cn1cc(C2NC3(CCCC3)C(=O)N2CC2CC2)c(=O)n(C)c1=O` (stereo not drawn): the INHIBITION is -43.9%.

In the case of `COCCN1CCC12CCN(c1ncccn1)C2` (stereo not drawn), the INHIBITION is on record as -86.1%. The value for `Cn1ccnc1CN1CCCC(CCc2ccc(F)c(F)c2)C1` (stereo not drawn) was 74.5%.

As to `Cn1cc(CN2CCC[C@]3(C[C@H](Oc4ccccn4)CO3)C2)cn1`, the INHIBITION was -23.8%. The value for `COCCCN1CCCN(C(C)C(=O)Nc2cccc(I)c2)CC1` (stereo not drawn) was 90%; that for `NCC1[C@H]2CN(CCc3ccccc3)C[C@@H]12` (stereo partly drawn) was 86.8%; that for `O=C(Cc1ccccc1Cl)N1CCN(CC(O)COCCO)CC1` (stereo not drawn) was 58%. As to `CC[C@H](C)[C@@H](CO)NC(C)Cc1ccc(C)cc1` (stereo partly drawn), the INHIBITION amounted to 31.8%. In the case of `Cc1ccc(Cl)cc1-n1nnnc1C1(N2CCCC2)CCCCC1` it was -125%; in that of `Cc1ccc2[nH]c(CN(C)Cc3n[nH]c4c3CCC4)nc2c1`, 82.3%; in that of `O=C(NCc1ccccn1)[C@@]12CCO[C@@H]1CCN(C1CCCC1)C2`, -21.2%.

Turning to `O=C1[C@H]2CN(Cc3ccccn3)C[C@H]2CN1c1ccsc1`, the INHIBITION is -16.2%. In the case of `Cc1nc2c(c(NC3CCN(Cc4ccccc4)CC3)n1)CCNCC2` it was 78.7%; in that of `Cc1noc(C)c1CN1C[C@@H]2OCCN(Cc3cnn(C)c3)[C@@H]2C1`, -2.02%. With `O=C(N[C@H]1COC[C@@H]1N1CCCC1)c1csc(-c2cccs2)n1`, the INHIBITION is given as 50.8%. The value for `CCc1cccc(NC(=O)CCN2CC=C(c3cnn(C)c3)CC2)c1` was -33.3%. Consider `COc1ccc(C[C@H]2CN(Cc3ccoc3)CC[C@H]2OC)cc1`, for which the INHIBITION is 75.1%.

As for `Cc1ccc(OCc2occc2C(=O)N2CCCCC(N)C2)cc1` (stereo not drawn), the INHIBITION was found to be 77.5%.

As for `O=C(NCc1cc2n(n1)CCCNC2)C1(c2ccccc2)CCCCC1`, the INHIBITION is reported as 73.7%. In the case of `CCc1cc(CN(C)C(=O)CN2CC(Cc3ccccc3)CC2=O)on1` (stereo not drawn) it was -126%; in that of `c1ccc(CN2C[C@@H]3OCCN(CC4CCCO4)[C@@H]3C2)nc1` (stereo partly drawn), -0.326%; in that of `Cc1ccc([C@]2(O)CC[C@H]3CN(Cc4cc(C)c(O)c(C)c4)C[C@H]32)nc1`, 74.6%.

On to `Cn1ccnc1CN1CCC2(CC(=O)N(c3ccccn3)C2)C1` (stereo not drawn), for which the INHIBITION was -145%.

As to `O=C(NCCc1ccncc1)[C@H]1CC[C@@H]2[C@@H](CCN2CC2CC2)O1`, the INHIBITION was -3.59%. In the case of `Cc1cccnc1CN1CCC2(CC(Nc3ccncn3)C2)C1` (stereo not drawn) it was -21.6%; in that of `CC(C)NC(=O)c1ccc2c(c1)C1(CCN(C)CC1)C(=O)N2`, -37.9%. The value for `CC(C)COC(=O)N1CCC2(CCNC2)C1` (stereo not drawn) was -93.7%; that for `Cc1ccc(NC(=O)NC(C)c2nc[nH]n2)cc1Cl` (stereo not drawn) was -107%; that for `O=C(C1CCCC1)N1C[C@H]2CNC[C@H]2C1` was -5.05%. In the case of `COCCNC(=O)[C@H]1C[C@@H]2CCN(Cc3ccncc3)C[C@H]2O1` it was -49.6%; in that of `O=c1[nH]c(NC2CCCC2)nc2nccc(-c3ccco3)c12`, 72.4%; in that of `CCn1ccnc1CN1CCCN(C(=O)Cc2ccc(C)nc2)CC1`, -85.3%.

Consider `O[C@@]1(CNCCCNc2cccnc2)CCCN2CCCC[C@@H]21`, for which the INHIBITION is -52.8%. With `Cc1ccc2c(c1)CCC21CCN(CCO)CC1`, the INHIBITION was 15.4%. `NCC1(c2cccc(C(F)(F)F)c2)CCOCC1`: the INHIBITION amounted to 69.9%. In the case of `CN(CCc1ccc(F)cc1)Cc1nc2c(cnn2C)c(=O)[nH]1` it was -97.7%; in that of `O=C(Nc1cccnc1)[C@H]1CN(Cc2nccs2)C[C@H]2OCC[C@@H]12`, -93.3%; in that of `COc1ncccc1CN1CC[C@H]2O[C@H](c3nnc(C)o3)CC[C@H]21`, -73.1%.

As to `CN1[C@@H]2CC[C@H]1CN(c1cc(Sc3cccs3)nc(N)n1)CC2`, the INHIBITION worked out at 19.3%. In the case of `COc1cc(F)ccc1C(C(=O)O)N(C)CCN1CCOCC1` (stereo not drawn) it was 80.7%.

As for `NC(=O)N1CC2(CCNCC2)c2cc(Cl)ccc21`, the INHIBITION is on record as -61%. In the case of `CCC(C)N(Cc1ccc(C)cc1)Cc1c[nH]c(C)n1` (stereo not drawn) it was 77.5%; in that of `CN1CCC2(CCN(C(=O)c3cccnc3)C2)C1` (stereo not drawn), -11.5%; in that of `O=C1NC[C@H]2CN(Cc3ccccn3)CCN12`, -9.08%. Turning to `COCCNC(=O)[C@@]12CCO[C@@H]1CCN(Cc1c(C)noc1C)C2`, the INHIBITION is on record as -191%. The value for `Cc1cc(CN2CC[C@H]3C[C@@H](c4nccs4)O[C@@H]3C2)no1` was -79.5%; that for `CO[C@H]1CCN(C(=O)Cc2ccsc2)[C@@H]2CN(CC3CC3)C[C@H]12` was 19.6%; that for `CN1CCCC(c2cncc(-c3cccc(C(F)(F)F)c3)n2)C1` (stereo not drawn) was 77.3%. The value for `COc1cccc(-n2ccc3nc(N4CCCC4)ncc3c2=O)c1` was 91.7%; that for `O=C(Cc1ccc(F)cc1)N1C[C@H]2CCN[C@H]2C1` was 7.59%; that for `CN1[C@@H](C(=O)NCC2CC2)C[C@@H]2CN(c3ncccn3)C[C@@H]21` was 13.9%.

Regarding `CN(C)CCN1CCO[C@H]2CN(Cc3ccccn3)C[C@H]21`, the INHIBITION turned out to be 11.1%.

As for `COc1cccc(OC)c1CN1CC(=O)N(c2ccc(C)cc2)CC1C` (stereo not drawn), the INHIBITION is 75.2%. In the case of `CCOCC(O)CN1CCN(C(=O)Cc2ccccc2Cl)CC1` (stereo not drawn) it was -121%; in that of `O=C(C1CCCC1)N1CCO[C@@H]2CNC[C@@H]21`, 8.33%; in that of `Cc1sc2nc(CCN)nc(N3CC(N4CCCCC4)C3)c2c1C`, 81.6%. With `CNS(=O)(=O)CC(=O)NC(C)Cc1ccccc1Br` (stereo not drawn), the INHIBITION is -184%. For `c1nc(N2CCOCC2)nc2c1COCC21CCN(CC2CC2)C1` (stereo not drawn), the INHIBITION is given as -12.1%. In the case of `CCOc1ccccc1CNCC1CCN(CC(C)O)CC1` (stereo not drawn) it was 75.9%; in that of `Fc1ccccc1CO[C@@H]1C[C@H]2CN(c3ncccn3)CCN2C1`, -67.9%. In the case of `CN(c1ncnc2ccccc12)C1CCCN(c2cccnn2)C1` (stereo not drawn) it was 74.4%; in that of `CNCc1cn(C[C@H]2C[C@@H]3CCN2C[C@@H]3C(=O)NC2CCCCC2)nn1`, -152%; in that of `Cc1nc(CN2CCOC3(CCCC3)C2)no1`, -138%. The value for `O=C(O)[C@H]1CN(Cc2ccccc2)C[C@@H]1C(=O)c1ccccc1` was -40.5%.

Turning to `O=C(c1ccc(Cn2ccccc2=O)o1)N1CCC2(CC1)OCCO2`, the INHIBITION stood at 1.12%. The value for `Clc1ccc(C2(CNC3=NCCN3)CCCC2)cc1` was 83.7%; that for `Cc1ncc2c(c1CNC(=O)C1(C)CCCCO1)CCNC2` (stereo not drawn) was -63.8%; that for `Oc1ccc(Cl)cc1CNCc1cccc(C(F)(F)F)c1` was 89%. In the case of `NCC1[C@H]2CN(Cc3ccccc3F)C[C@@H]12` (stereo partly drawn) it was 68.2%; in that of `O=C(c1cc2cc(F)ccc2[nH]1)N1CCC(Nc2ccc(F)cc2)CC1`, -1.01%; in that of `Cc1nn(C2CCCC2)c2c1C(c1ccc3c(c1)OCO3)SCC(=O)N2` (stereo not drawn), 6.36%. The value for `CCN1CC2(CC1=O)CN(Cc1ccccn1)CCN(C(C)=O)C2` (stereo not drawn) was -40.2%; that for `CC(C)N1CC[C@@H]2OC[C@H](C(=O)Nc3cccnc3)C[C@@H]2C1` was -33.5%.

With `CC[C@H]1CN2CC[C@H]1C[C@@H]2CNCc1ccc(OC(F)(F)F)cc1`, the INHIBITION was 85.7%. The value for `Cc1cc(C)n2nc(C(=O)N[C@H]3C[C@H]4CN(C)CCN4C3)cc2n1` was -13.9%. The value for `Cc1nnsc1CN1C[C@@H]2CC[C@H]1CN(Cc1ccccn1)C2` was -2.06%; that for `Cc1nc(O)cc(CN2CC=C(c3cnn(-c4ccccc4)c3)CC2)n1` was -90.2%; that for `Cc1cccc(NC(=O)N2CCC(CO)(Nc3ccccc3)CC2)c1` was -38.235%.

In the case of `COc1cc(CN2CCCC(Nc3cccc(F)c3)C2)cc(Cl)c1O` (stereo not drawn), the INHIBITION is recorded as 91.7%. As to `CN1CCN(C[C@@H]2OC[C@H]3CN(Cc4ccncc4)CC[C@H]32)CC1`, the INHIBITION is listed as -51.3%. The value for `O=C1CCCN1CCN1CC=C(c2cnn(C3CCS(=O)(=O)C3)c2)CC1` (stereo not drawn) was -88.6%; that for `O=C(CSc1ccccn1)N1CCN(CCO)[C@@H]2CS(=O)(=O)C[C@@H]21` was -35.4%. The value for `COc1ccccc1CCN1CCCC(CN(C)Cc2ccc(C)o2)C1` (stereo not drawn) was 87.8%. The value for `O=C1CO[C@H]2CN(C3CCOCC3)C[C@H]2N1Cc1ccccn1` was -104%; that for `COc1ccc2c(c1)c(C(=O)Nc1n[nH]c(C(C)C)n1)cn2C(C)C` was 22.8%.

For `Cc1ccc(C(=O)N2C[C@H]3CN(Cc4csc(C)n4)C[C@H]3C2)cn1`, the INHIBITION was -173%. The value for `CSCc1cc(F)ccc1CNCc1cccc(O)c1` was 72.6%; that for `CS(=O)(=O)N[C@@H]1CN(Cc2ccncc2)C[C@@H]2CCCO[C@@H]21` was -73%; that for `Cc1nn(C)c2ncc(S(=O)(=O)N3CCN4CCCC4C3)cc12` (stereo not drawn) was -67.5%.
